The results in this text go back to ChEMBL document CHEMBL3988442, “University of Dundee, Small-Polar-MMV Screening Library” (2021).

For some assays here: Potency and affinity values are given separately.

Common to all, as to set-up: scale not given: direction of the effect not stated beside the values
The target of test [1] is Protein translocase subunit SecA (Escherichia coli (strain K12)) (UniProt P10408). Briefly: Assay to Identify E. coli SecA ATPase Inhibitors. The following applies: 30 µM. The class given is functional.
Protein translocase subunit SecA (Escherichia coli (strain K12)), sequence (P10408 whole entry): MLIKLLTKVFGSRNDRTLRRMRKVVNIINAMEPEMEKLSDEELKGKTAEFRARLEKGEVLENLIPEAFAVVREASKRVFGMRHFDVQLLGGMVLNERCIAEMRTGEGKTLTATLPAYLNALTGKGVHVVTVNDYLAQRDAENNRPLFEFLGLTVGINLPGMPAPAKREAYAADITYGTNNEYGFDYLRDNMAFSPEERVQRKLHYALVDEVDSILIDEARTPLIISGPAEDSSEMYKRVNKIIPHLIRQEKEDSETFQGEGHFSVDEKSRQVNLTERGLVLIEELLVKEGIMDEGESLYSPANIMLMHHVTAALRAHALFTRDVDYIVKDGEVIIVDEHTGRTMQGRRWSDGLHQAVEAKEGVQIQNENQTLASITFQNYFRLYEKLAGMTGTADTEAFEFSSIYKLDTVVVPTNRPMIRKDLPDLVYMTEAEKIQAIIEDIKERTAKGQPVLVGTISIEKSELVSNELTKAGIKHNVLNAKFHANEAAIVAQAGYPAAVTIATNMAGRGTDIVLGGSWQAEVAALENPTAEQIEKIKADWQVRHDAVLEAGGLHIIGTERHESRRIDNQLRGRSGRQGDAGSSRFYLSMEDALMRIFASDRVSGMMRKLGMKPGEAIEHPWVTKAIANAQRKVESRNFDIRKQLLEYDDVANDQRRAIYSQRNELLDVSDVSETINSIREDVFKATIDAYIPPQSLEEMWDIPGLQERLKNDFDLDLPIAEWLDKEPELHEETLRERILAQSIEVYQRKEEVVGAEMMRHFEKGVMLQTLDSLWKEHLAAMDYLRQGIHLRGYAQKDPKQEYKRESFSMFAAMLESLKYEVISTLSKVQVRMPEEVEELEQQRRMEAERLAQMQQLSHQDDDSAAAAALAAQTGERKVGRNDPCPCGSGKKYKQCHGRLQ
The target in test [2] is T1, Ubiquitin-activating enzyme e1, putative (Leishmania donovani (strain BPK282A1)) (UniProt E9BSI1).
T1 sequence (whole entry): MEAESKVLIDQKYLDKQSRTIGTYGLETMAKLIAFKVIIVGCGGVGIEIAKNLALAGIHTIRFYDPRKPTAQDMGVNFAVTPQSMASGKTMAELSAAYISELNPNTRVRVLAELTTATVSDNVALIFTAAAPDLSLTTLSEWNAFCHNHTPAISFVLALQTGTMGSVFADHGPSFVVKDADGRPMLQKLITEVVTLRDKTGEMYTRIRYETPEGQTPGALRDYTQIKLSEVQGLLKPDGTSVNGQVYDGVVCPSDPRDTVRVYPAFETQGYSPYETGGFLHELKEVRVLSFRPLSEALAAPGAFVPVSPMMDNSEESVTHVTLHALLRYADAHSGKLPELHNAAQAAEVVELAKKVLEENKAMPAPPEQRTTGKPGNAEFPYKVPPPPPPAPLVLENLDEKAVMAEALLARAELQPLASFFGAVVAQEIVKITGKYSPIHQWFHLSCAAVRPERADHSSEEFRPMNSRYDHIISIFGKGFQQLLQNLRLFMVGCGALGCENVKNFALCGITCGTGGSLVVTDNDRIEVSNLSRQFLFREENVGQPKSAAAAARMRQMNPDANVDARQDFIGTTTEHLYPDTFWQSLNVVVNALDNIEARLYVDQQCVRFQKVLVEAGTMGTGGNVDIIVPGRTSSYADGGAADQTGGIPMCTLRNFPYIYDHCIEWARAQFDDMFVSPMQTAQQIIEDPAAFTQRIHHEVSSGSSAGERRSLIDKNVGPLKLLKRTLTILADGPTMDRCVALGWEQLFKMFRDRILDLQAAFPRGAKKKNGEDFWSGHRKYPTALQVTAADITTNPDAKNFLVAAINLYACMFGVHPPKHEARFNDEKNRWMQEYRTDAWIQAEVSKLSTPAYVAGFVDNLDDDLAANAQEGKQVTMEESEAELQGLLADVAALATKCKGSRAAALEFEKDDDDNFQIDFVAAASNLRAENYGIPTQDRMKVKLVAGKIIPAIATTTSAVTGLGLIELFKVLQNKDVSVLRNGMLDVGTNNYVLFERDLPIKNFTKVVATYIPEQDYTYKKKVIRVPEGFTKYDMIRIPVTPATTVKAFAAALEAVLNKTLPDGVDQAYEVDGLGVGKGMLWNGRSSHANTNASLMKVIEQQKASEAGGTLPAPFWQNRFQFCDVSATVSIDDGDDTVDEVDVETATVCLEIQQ
Briefly: Leishmania donovani Ubiquitin Activating Enzyme (LdE1). In kind it is functional. The following applies: 30 µM.

The target in test [3] is AMP-activated protein kinase, AMPK (Homo sapiens) (UniProt P54646+O43741+P54619+Q9UGJ0+Q9Y478+Q13131+Q9UGI9). Briefly: AMP-dependent Kinase enzyme assay. An in vitro enzyme assay that detects ADP turnover that is directly proportional to AMPK activity. This uses naive AMPK that is activated during the assay with MK-8722. In kind it is functional. The note with it: 30 µM.

The target in test [4] is Sialic acid-binding Ig-like lectin 9 (Homo sapiens) (UniProt Q9Y336). Briefly: Hs-Siglec9 ALPHAscreen SOP 20170721. The following applies: 10 µM. For orientation: Alpha assays give light when donor and acceptor beads are brought close together.
Sialic acid-binding Ig-like lectin 9 (Homo sapiens), sequence (Q9Y336 whole entry): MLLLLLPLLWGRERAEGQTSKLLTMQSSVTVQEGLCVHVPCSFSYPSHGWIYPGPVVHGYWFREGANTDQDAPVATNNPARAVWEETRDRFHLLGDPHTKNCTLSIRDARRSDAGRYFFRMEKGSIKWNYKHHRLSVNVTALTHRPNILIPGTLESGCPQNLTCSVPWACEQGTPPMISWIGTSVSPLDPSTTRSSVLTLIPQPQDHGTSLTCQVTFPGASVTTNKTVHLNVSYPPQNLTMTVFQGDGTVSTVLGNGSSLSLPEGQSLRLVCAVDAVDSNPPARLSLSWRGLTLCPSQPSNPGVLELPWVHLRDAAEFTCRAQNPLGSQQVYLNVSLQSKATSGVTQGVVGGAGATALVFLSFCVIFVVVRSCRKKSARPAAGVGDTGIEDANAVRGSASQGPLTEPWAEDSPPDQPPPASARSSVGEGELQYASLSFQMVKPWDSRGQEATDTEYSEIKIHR
The next test deals with Trypanosoma cruzi. Briefly: Trypanosoma cruzi phosphomannomutase and mannose-1-phosphate guanylyltransferase assay. In kind it is functional. The following applies: 10 µM.
Test [5] addresses T2, Arginase-2, mitochondrial (Homo sapiens) (UniProt P78540).
T2 sequence (whole entry): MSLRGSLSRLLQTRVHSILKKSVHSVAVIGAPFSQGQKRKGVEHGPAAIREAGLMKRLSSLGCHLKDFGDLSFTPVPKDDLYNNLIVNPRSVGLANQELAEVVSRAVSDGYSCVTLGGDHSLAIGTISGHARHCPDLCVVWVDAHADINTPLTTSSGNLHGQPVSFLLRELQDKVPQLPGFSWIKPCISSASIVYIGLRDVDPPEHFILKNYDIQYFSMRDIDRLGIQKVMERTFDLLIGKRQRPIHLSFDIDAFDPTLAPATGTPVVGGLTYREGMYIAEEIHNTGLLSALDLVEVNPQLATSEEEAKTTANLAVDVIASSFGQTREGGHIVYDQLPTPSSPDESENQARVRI
Briefly: in vitro enzyme assay to detect the production of urea directly proportional to the activity of Arginase II. Also: in the data most compounds retested in dose-response had high values. The class given is functional. The following applies: 33.3 µM.

Test [6] concerns the target T3, Proteasome subunit beta (Trypanosoma cruzi) (UniProt O96673).
T3 sequence (whole entry): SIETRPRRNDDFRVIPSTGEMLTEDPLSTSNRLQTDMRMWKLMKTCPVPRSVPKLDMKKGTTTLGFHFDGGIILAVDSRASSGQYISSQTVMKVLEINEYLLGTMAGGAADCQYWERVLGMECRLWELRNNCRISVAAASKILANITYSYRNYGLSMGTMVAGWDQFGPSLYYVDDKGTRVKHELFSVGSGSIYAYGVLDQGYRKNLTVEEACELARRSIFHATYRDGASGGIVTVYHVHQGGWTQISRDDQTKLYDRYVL
The test is described as follows: Trypanosoma cruzi proteasome chymotrypsin-like activity (TcProtChymo) assay. Also: in the data most compounds retested in dose-response had high values. In kind it is functional. The note with it: 9.37 µM.

For a further test, the species on record is Homo sapiens. The test is described as follows: To identify inhibition of the IFN signalling (Jak-Stat) pathway via expression of an eGFP reporter gene under the control of an IFN-stimulated response element (ISRE) containing MxA promoter. In kind it is functional. The following applies: 30 µM.
In test [7] the target is T4, Tyrosyl-tRNA synthetase, putative (Trypanosoma cruzi (strain CL Brener)) (UniProt Q4DSP6).
T4 sequence (whole entry): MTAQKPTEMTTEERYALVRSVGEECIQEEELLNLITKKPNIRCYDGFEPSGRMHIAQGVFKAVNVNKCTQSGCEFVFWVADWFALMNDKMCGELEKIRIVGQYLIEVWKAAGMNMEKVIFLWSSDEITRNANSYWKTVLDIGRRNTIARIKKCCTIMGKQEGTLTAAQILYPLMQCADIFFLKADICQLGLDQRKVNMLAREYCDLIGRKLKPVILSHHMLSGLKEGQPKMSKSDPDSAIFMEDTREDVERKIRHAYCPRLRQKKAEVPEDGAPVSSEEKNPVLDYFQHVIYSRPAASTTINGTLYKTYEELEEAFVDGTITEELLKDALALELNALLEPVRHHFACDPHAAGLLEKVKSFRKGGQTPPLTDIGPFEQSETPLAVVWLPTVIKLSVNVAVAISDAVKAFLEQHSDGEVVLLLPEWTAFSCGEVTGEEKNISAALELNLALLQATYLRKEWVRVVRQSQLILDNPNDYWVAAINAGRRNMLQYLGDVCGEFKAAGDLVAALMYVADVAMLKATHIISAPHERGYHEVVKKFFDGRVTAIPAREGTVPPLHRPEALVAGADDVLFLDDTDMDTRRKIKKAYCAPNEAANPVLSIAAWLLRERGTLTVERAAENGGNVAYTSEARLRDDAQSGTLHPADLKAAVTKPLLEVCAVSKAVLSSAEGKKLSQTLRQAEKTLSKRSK
Briefly: Trypanosoma cruzi tyrosyl tRNA synthetase (TcYRS) _High Tyrosine SOP. Also: in the data most compounds retested in dose-response had high values. The class given is functional. The following applies: 30 µM.

Test [8] addresses T4, Tyrosyl-tRNA synthetase, putative (Trypanosoma cruzi (strain CL Brener)). Briefly: Trypanosoma cruzi tyrosyl tRNA synthetase (TcYRS) SOP. The note with it: 30 µM. The class given is functional.
Test [9] addresses Chromo domain-containing protein 1 (Saccharomyces cerevisiae (strain ATCC 204508 / S288c) (Baker's yeast)) (UniProt P32657). Briefly: ScCHD-1 Enzyme Inhibition Assay. Also: in the data most compounds retested in dose-response had high values. In kind it is functional. The note with it: 30 µM.

Chromo domain-containing protein 1 (Saccharomyces cerevisiae (strain ATCC 204508 / S288c) (Baker's yeast)), sequence (P32657 whole entry, the tested form may be a part): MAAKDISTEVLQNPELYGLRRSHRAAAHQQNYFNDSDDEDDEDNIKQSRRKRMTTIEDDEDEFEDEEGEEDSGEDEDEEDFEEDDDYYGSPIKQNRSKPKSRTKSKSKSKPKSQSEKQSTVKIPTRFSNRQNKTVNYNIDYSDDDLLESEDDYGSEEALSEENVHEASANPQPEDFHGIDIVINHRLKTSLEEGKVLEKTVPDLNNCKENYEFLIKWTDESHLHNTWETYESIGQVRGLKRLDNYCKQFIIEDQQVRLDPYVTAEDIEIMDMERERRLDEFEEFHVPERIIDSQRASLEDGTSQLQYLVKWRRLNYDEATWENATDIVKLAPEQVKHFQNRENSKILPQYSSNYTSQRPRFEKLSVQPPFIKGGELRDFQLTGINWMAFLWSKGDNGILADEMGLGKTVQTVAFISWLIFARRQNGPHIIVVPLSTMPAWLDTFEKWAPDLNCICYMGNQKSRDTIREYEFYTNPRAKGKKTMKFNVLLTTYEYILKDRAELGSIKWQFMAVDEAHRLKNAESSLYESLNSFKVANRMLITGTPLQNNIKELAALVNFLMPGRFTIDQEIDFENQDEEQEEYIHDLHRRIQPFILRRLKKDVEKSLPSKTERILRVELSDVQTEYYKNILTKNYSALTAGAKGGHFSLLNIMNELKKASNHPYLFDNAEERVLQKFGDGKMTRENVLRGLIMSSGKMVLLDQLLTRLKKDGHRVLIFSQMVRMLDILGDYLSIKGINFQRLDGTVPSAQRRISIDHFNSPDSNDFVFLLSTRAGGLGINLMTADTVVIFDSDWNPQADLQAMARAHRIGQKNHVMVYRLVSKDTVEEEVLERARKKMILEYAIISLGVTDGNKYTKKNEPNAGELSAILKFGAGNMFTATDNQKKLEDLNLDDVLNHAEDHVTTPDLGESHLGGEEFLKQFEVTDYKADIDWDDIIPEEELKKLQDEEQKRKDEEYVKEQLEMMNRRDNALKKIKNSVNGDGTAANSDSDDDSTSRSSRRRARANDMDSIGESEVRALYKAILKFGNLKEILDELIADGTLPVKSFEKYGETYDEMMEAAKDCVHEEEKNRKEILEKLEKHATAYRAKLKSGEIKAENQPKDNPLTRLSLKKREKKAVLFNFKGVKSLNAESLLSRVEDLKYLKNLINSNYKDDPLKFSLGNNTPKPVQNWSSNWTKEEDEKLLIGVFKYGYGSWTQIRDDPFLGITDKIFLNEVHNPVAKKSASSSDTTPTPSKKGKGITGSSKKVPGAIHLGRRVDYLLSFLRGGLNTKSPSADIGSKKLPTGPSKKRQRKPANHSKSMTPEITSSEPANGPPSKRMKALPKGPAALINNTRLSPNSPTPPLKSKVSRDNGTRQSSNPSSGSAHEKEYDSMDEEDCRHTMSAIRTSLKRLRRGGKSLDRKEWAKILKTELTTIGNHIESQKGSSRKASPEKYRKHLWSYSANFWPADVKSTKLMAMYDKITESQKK

On to `CS(=O)(=O)NCCCN1CCCC1Cc1ccccc1` (stereo not given), for which the Percent Effect was -4.3% in [1]; 0% in test [2]; -5.49% in test [3]; 11.9% in test [4]; 3.49% with Trypanosoma cruzi; -3.42% in [5]. The Percent Effect in [6] was 9.09%; in the test filed under Homo sapiens it was 13%; in [7], 5.42%; in test [8] it was 16.5%; in test [9] it was -3.37%.
On to `Cc1ccc(CC(=O)N2CCOC(c3nc(C(C)(C)C)n[nH]3)C2)cn1` (stereo not given), for which the Percent Effect was -3.58% in test [1]; 12.5% in test [2]; -9.66% in [3]; 13.3% in test [4]; 4.76% with Trypanosoma cruzi; -0.442% in test [5]. Also, the Percent Effect was 7.72% in test [6]; 2.71% in the test listed under Homo sapiens; 3.16% in [7]; 5.13% in test [8]; -2.81% in [9].
On to `O=C(NCCN1CCOCC1)c1n[nH]c(=O)c2ccccc12`, for which the Percent Effect is -3.44% in test [1]; 28.6% in test [2]; -3.48% in test [3]; 5.43% in [4]; 6.37% in the test with Trypanosoma cruzi; -3.56% in [5]. For the same compound, the Percent Effect in test [6] is 14.2%; in the test filed under Homo sapiens, 12.3%; in test [7] it was 4.85%; in [8], 21.9%; in test [9], -9.16%.
In the case of `CN(C)c1cc2c(nn1)CCN(C(=O)C1CCc3ccccc31)C2` (stereo not given), the Percent Effect was -6.92% in test [1]; 5.06% in test [2]; -21.4% in test [3]; 3.81% in [4]; -0.283% in the test on Trypanosoma cruzi; 0.38% in test [5]. For the same compound, the Percent Effect was -1.06% in test [6]; 15.8% in the test listed under Homo sapiens; -5.42% in test [7]; -8.86% in test [8]; -2.71% in test [9].
Turning to `CCN(C1CCS(=O)(=O)C1)S(=O)(=O)c1cccc2cc(C)cnc12` (stereo not given), the Percent Effect in test [1] was -4.6%; in test [2], 21.1%; in test [3] it was 5.96%; in test [4] it was -4.93%; in the test with Trypanosoma cruzi it was -4.01%; in [5], 3.96%. Moreover, the Percent Effect is 4.99% in test [6]; 14.3% in the test filed under Homo sapiens; 6.4% in [7]; 18.5% in test [8]; -6.57% in [9].
`CC(C)c1nn(C)c(Cl)c1CNC1CCOc2ccccc21` (stereo not given): the Percent Effect in test [1] was -3.65%; in test [2] it was 8.11%; in [3], -0.168%; in test [4], 9.16%; in the test on Trypanosoma cruzi, 2.32%; in [5], 0.185%. Also, the Percent Effect in test [6] is -1.79%; in the test filed under Homo sapiens it was 31.4%; in test [7], 8.91%; in test [8], 23.2%; in test [9], -2.97%.
As for `O=c1ccc(-c2cccs2)nn1CN1CCCCCC1`, the Percent Effect was -4.24% in [1]; -4% in test [2]; -3.16% in test [3]; 2.9% in test [4]; 3.54% in the test with Trypanosoma cruzi; -3.35% in test [5]. For the same compound, the Percent Effect is 7.21% in test [6]; -1.68% in the test filed under Homo sapiens; 7.41% in test [7]; 10.3% in [8]; -5.05% in [9].
As to `Cc1noc(C)c1CN(C)CC1CCCN1c1cccnn1` (stereo not given), the Percent Effect in test [1] is -3.03%; in test [2] it was 13%; in test [3], 1.18%; in [4], -2.33%; with Trypanosoma cruzi, 0.0979%; in [5], 0.21%. The Percent Effect in [6] was 11.7%; in the test listed under Homo sapiens, 11.2%; in test [7], 6.67%; in test [8] it was 18.8%; in test [9] it was -25.9%.
With `COc1ccc(CCN2CCCC(CN(C)Cc3ccc(C)o3)C2)cc1` (stereo not given), the Percent Effect in test [1] was -1.16%; in test [2], 0%; in [3], -4.07%; in test [4] it was 31.8%; in the test on Trypanosoma cruzi, 5.18%; in [5], 4.71%. The Percent Effect in test [6] turned out to be 0.772%; in the test listed under Homo sapiens, 11.1%; in test [7], 5.38%; in [8], 11.1%; in [9], 0.528%.
`CC(CNC(=O)Nc1cn[nH]c1)N1CCOCC1` (stereo not given): the Percent Effect was -0.592% in test [1]; 13% in [2]; 1.69% in [3]; -6.2% in test [4]; -3.04% in the test with Trypanosoma cruzi; 6.53% in test [5]. For the same compound, the Percent Effect in test [6] was 15.9%; in the test listed under Homo sapiens, 25%; in [7], 7.62%; in [8], 18.8%; in [9], -18.5%.
